Assay outcomes deposited in PubChem BioAssay by National Center for Advancing Translational Sciences (NCATS).
The list is not random: actives were taken first. Their share in the collection is about 7.4%.
SMN2 splice up: enhancers of SMN2 splice variant expression; Potency, µM (top dose mostly 46.1 µM), for inactives: at the highest dose activity change, positive = activation, actives largely listed as activators; HEK293 SMN2-luciferase splicing reporter, luminescence, 30-36 h; 2.8% of 210,000 active; further: % of control where 0% means no effect; nearly all actives have a fitted effect of over 55% in size
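HEK293 cells carry an SMN2 minigene-luciferase reporter in which exon 7 inclusion puts luciferase in frame. Cells were seeded at 2000 cells/well, attached for 10-12 hours, then exposed to compounds for 30-36 hours at 37C before ONE-Glo luminescence.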
ELG1 genotoxic: inducers of genotoxicity in HEK293T ELG1-luciferase cells. HEK293T ELG1-luciferase reporter, luminescence, 16 h. Potency, µM (highest dose often 46 µM), inactives show at the highest dose activity change, positive = activation, usual class: activators. 1.3% of 330,000 active. AID 504466; further: % of control where 0% means no effect; nearly all actives have a fitted effect of over 60% in size
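16 hr compound incubation (37 °C, 5% CO2) of HEK293T cells carrying luciferase-tagged ELG1; luciferase then measured by ONE-Glo luminescence after 30 min at RT.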
Rab9 promoter act: activators of Rab9 promoter. Huh7 Rab9 promoter-luciferase reporter, luminescence, 24 h. Potency, µM (highest dose often 9.22 µM), inactives show at the top dose activation, negative = inhibition, hits mostly activators. 2.8% of 320,000 active; further: % of control where 0% means no effect; nearly all actives have a fitted effect of over 60% in size
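Huh7 cells stably carrying a Rab9 promoter-luciferase reporter, 1500 cells per well in OP-MEM I with 10% FBS, treated with compound 24 hours at 37C. Luciferase activity read by luminescence after 10 minutes with Amplite reagent.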
NPC1 prom act: activates the NPC1 promoter. Potency, µM (titrated, usually from 9.22 µM), for inactives: at the top dose activation, most hits filed as activators. 2.4% of 320,000 active. Huh7 NPC1 promoter luciferase reporter, 24 h; further: % of control where 0% means no effect; nearly all actives have a fitted effect of over 60% in size
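Readout is luciferase luminescence, reflecting NPC1 promoter activation in stably transfected Huh7 cells after 24 h compound exposure at 37 °C in reduced-serum medium with 10% FBS.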
FLuc counter: counter-screen for miR-21 project: firefly luciferase inhibitors or activators; AID 588342; P08659; 6.9% of 360,000 active; purified FLuc, Km substrates, luminescence inhibition; Potency, µM (titrated, usually from 57.5 µM), for inactives: at the top dose activity change, negative = inhibition, actives largely listed as inhibitors;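 further: plate controls were vehicle for no effect and reference inhibitor for full effect; nearly all actives have a fitted effect of over 55% in size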
Target sequence (P08659 whole entry, looked up): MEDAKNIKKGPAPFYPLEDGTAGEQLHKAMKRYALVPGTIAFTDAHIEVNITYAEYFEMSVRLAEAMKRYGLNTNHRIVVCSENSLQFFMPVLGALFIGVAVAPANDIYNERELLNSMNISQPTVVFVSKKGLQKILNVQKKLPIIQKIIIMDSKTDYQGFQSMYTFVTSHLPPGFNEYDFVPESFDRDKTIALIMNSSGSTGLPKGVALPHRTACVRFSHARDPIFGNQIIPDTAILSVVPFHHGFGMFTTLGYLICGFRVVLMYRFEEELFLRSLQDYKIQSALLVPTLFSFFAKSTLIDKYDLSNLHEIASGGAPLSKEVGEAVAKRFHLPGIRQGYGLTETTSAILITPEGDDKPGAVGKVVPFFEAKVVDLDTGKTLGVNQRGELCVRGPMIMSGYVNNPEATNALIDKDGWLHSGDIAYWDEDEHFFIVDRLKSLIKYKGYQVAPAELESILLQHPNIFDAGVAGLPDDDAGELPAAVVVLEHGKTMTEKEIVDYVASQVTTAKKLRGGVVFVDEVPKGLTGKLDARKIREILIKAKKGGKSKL
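Biochemical qHTS of compounds, final roughly 60 µM downward over six points, against 10 nM purified firefly luciferase using Km concentrations of substrates (10 uM D-luciferin, 10 uM ATP) in Tris acetate pH 7.5 buffer; luminescence output.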
* = called active by the depositor; ? = inconclusive; / = no result shown; [ ] = remark or other dose. The call rests on the fitted dose curve; in most records, active means well fitted curve in the direction sought with a large enough effect; inconclusive means small, poorly fitted or top-dose-only effect, or another doubt; inactive means no such curve, though single readings can be large; an effect the other way counts as inactive or inconclusive. Potency means the concentration at half of the fitted maximal effect.

SMILES | SMN2 splice up | ELG1 genotoxic | Rab9 promoter act | NPC1 prom act | FLuc counter
CN(C)c1ccc(CNC(=O)C2CCCN(S(=O)(=O)c3ccc4c(ccn4C)c3)C2)cc1 (stereo not given) | / | / | / | / | 0%
O=C(COC(=O)c1c(F)cccc1F)c1ccc[nH]1 | / | 4% | 13% | 4% | 17µM*
COc1cccc(N2C(=NC(=O)c3ccccc3)SC3CS(=O)(=O)CC32)c1 (stereo not given) | / | 4% | -9% | 2% | 1%
Cc1nnc2ccc(-c3cccc(NS(=O)(=O)c4ccccc4Cl)c3)nn12 | / | ? | 1% | -16% | 8%
Cc1cccn2c(=O)nc(SCC(=O)NCc3ccc(F)cc3)nc12 | / | -1% | -8% | 2% | 0%
Cc1ccc(Cl)cc1-n1ncc2c(NCCCn3ccnc3)ncnc21 | / | / | / | / | -6%
Cc1ccc(C(=O)NC2CCCCC2)cc1S(=O)(=O)N1CCCC1 | / | 16% | 27% | 16% | ?
O=C(Cn1c(=O)n(-c2ccc(Cl)cc2)c(=O)c2c3c(sc21)CCC3)c1ccc(F)cc1 | 11% | / | / | / | 2%
COc1ccc2nc(NC(=O)c3cccc(N4C(=O)CCC4=O)c3)sc2c1 | / | 4% | 2% | 2% | 0.85µM*
O=C(CS(=O)(=O)c1nc(-c2ccc(Cl)cc2)cn1-c1ccccc1)Nc1ccc(F)cc1F | 14µM* | / | / | / | 21µM*
Cc1ccc(-c2csc(/C(C#N)=C(\O)CCl)n2)cc1 | -4% | 17% | ? | 23% | 11µM*
COc1ccc(CNC(=O)Cc2csc3nc(-c4ccc(C)cc4)cn23)cc1 | / | / | / | / | 17µM*
O=C(Nn1c(O)c(C=C2N=c3ccccc3=N2)sc1=S)c1ccccc1Cl | -3% | -1% | -1% | -1% | 15µM*
N/C(=N\OC(=O)c1ccccc1Cl)c1cccc([N+](=O)[O-])c1 | / | 2.6µM* | 0.89µM* | 1.4µM* | 1.2µM*
COCCCN(C(=O)Cc1coc2cc(C)c(C)cc12)c1c(N)n(Cc2ccccc2)c(=O)[nH]c1=O | / | -5% | -4% | -3% | 3%
COc1ccc(OCCn2c(=O)sc3ccccc32)cc1 | ? | ? | ? | ? | 19µM*
CCCOc1ncnc2c1[nH]c1ccc(C)cc12 | / | ? | ? | 2.8µM* | 1.2µM*
C[C@H]1Cc2c(-c3ccccc3)nc3c(c2CO1)CN(C(=O)c1ccco1)CC3 | 3%[9.22 µM] | / | / | / | /
CCOC(=O)CSC1=Nc2ccccc2C2=NC(CCC(=O)NCc3ccc(OC)cc3)C(=O)N12 (stereo not given) | / | / | / | / | -6%
COC(=O)c1c(C)[nH]c(C)c1-c1ccccc1Cl | -13% | 0% | 1% | -1% | 11%
CCn1c(SCC(=O)N/N=C/C(C)=C/c2ccco2)nnc1-c1ccccc1 | -11% | -2% | 2% | -2% | 15µM*
CC1CCN(c2cc3c(cc2F)c(=O)c(S(=O)(=O)c2ccc(Cl)cc2)cn3C)CC1 | / | / | / | / | -5%
COC(=O)C1=C(C(=O)OC)[C@@H]2N(C)c3ccccc3[C@@]23C[C@@H](C(=O)OC)N(S(=O)(=O)c2ccc4c(c2)OCCN4C)C3=N1 | 8%[9.22 µM] | / | / | / | /
O=C(c1cnn(C(=O)c2ccco2)c1)c1cc(F)ccc1O | / | -7% | / | / | /
CCc1ccc(NC(=S)N2CCCC(C(F)(F)F)C2)cc1 (stereo not given) | -12% | 4% | 2% | 1% | 15µM*
SMILES | SMN2 splice up | ELG1 genotoxic | Rab9 promoter act | NPC1 prom act | FLuc counter
CCc1nnc(NC(=O)c2ccc(S(C)(=O)=O)cc2)s1 | / | 13% | 26% | ? | 21µM*
O=c1c(Cl)c(N/N=C/c2ccc(Cl)cc2)cnn1-c1ccccc1 | -7%[1.84 µM] | 6% | 0.32µM* | 0.56µM* | -4%
COc1ccc(-c2noc(-c3ccc(NC(C)c4ccccc4)c([N+](=O)[O-])c3)n2)cc1OC (stereo not given) | / | / | / | / | 11µM*
COc1cc(/C=N/O)ccc1OCc1ccc(Cl)cc1 | 6.3µM* | 2.1µM* | 0.4µM* | 0.63µM* | 1.3µM*
CC(C)C(=O)Nc1ccc(NC(=O)c2ccccc2Cl)nc1 | / | 16µM* | 3.2µM* | ? | 21µM*
Nc1nc(Nc2ccccc2)nc2ccccc12 | 14µM* | ? | 0.63µM* | 0.56µM* | 1.3µM*
COc1ccc(OCC(=O)Nc2cccc(C(=O)Nc3ccccc3C(=O)O)c2)cc1 | 13% | 0% | -2% | 1% | 24µM*
O=c1c(-c2cc(O)c(O)c(O)c2)coc2cc(O)c(O)c(O)c12 | -5% | / | / | / | /
O=C(CNc1ccccc1N1CCCC1=O)Nc1cc(C(F)(F)F)ccc1-n1cncn1 | / | 0% | 2% | 3% | -2%
O=C(OCc1csc(-c2ccccc2)n1)c1ccc(O)cc1 | 21% | ? | ? | 17% | 19µM*
CC(C)COc1ncnc2c1sc1nc3c(cc12)COC(C)(C)C3 | / | ? | 3.2µM* | 4µM* | 24µM*
Cc1ccc(C(=O)CSc2ncn[nH]2)cc1 | -3% | 7% | 0% | 17% | -18%
COc1ccc2c(c1)CCc1c-2n[nH]c1C(=O)NCCC(C)C | / | 2.6µM* | 0.79µM* | 1µM* | 1.3µM*
O=C(NCc1ccco1)c1noc2c1CCCC2 | -3% | 2% | 27% | 17% | -10%
Cc1ccc(S(=O)(=O)C(CNC(=O)COc2ccccc2)c2ccco2)cc1 (stereo not given) | / | / | / | / | -7%
Cc1ccc(Cl)c(OCC(=O)Nc2ccc3c(c2)OCCO3)c1 | 18µM* | 14% | 1.4µM* | 2.8µM* | 1.9µM*
Cc1ccc(C(=O)N(C)Cc2ccc(N3CCOCC3)cc2)cc1S(=O)(=O)NCc1ccccc1 | / | -6% | 0% | -3% | 2%
O=C(Nc1ccc(Br)cn1)c1ccc2ccccc2c1 | / | ? | 1.1µM* | 1.6µM* | 1.9µM*
CC(=O)Nc1cccc(-c2cn3ccccc3n2)c1 | ? | 13% | 27% | 16% | 19µM*
Cc1ccc(NC(=O)NCc2c(C)nn(C)c2C)cc1Cl | 16µM* | ? | 4µM* | ? | 24µM*
Cc1ccc(-c2ccc(=O)n(C(C)C(=O)Nc3ccccc3Cl)n2)cc1C (stereo not given) | / | / | / | / | -2%
O=C(CS(=O)(=O)Cc1ccccc1)Nc1nnc(C2CCCCC2)s1 | -29% | -4% | 4% | 16% | -15%
COc1ccc(-c2nnc(NC(=O)c3c(OC)cccc3OC)s2)cc1 | / | -2% | 3% | 4% | ?
CC(=O)N1CCc2cc(Br)cc(S(=O)(=O)CCC(=O)N3CCN(c4ccc(F)cc4)CC3)c21 | -10% | / | / | / | -7%
Nc1c(-c2ccc(Cl)cc2)cnc2c(-c3ccccc3)cnn12 | / | 1.6µM* | 1.3µM* | 0.32µM* | 0.48µM*
